Experimental findings from PubChem BioAssay are described below.

A short description of assay [1]: antimalarial activity against Dd2 strain (AID 2302;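 active = growth inhibition above 50% at the single 2 µM test dose, taken to imply half-maximal potency below 2 µM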;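 note: 0% = DMSO untreated growth and 100% = chloroquine plus artemisinin killed control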). Conditions: P. falciparum Dd2 in RBCs, LDH growth readout, 72 h; at 2 µM; hits give high values.
Assay [2] in a line: HepG2 cytotoxicity, primary screen, cytotoxicity control for P. falciparum antimalarial project, cell-based, ATP luminescence (AID 2303;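 active = inhibition above 50%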;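 note: 0% = DMSO wells and 100% = digitonin-killed cells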). To be noted: HepG2 viability, 24-48 h, at 10 µM, hits give high values.
Assay [3] concerns the target L-lactate dehydrogenase (Plasmodium falciparum (isolate CDC / Honduras)) (UniProt Q27743). As to the kind of experiment: PfLDH activity inhibition – cell lysate, 3D7 strain, counter-screen for P. falciparum growth inhibition project (AID 2304).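 Note: 0% = vehicle and 100% = reference inhibitor.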 To be noted: P. falciparum 3D7 crude extract, LDH APAD/NBT absorbance; at 2 µM; hits give high values. A general note: The purpose of a counterscreen is to sort out artefacts and off-target activity.

A short description of assay [4]: inhibition of 3D7 malaria parasite growth – strain 3D7 (AID 2306).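 Note: 0% = DMSO wells and 100% = chloroquine plus artemisinin control wells.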 To be noted: P. falciparum 3D7 erythrocytic growth, LDH absorbance, 72 h; at 2 µM; hits give high values.
For assay [5], the target named is Calcium-dependent protein kinase 1 (Plasmodium falciparum (isolate 3D7)) (UniProt P62344). As to the kind of experiment: PfCDPK1 kinase inhibitors, biochemical, TCAMS library (AID 1159585; cut-off not given, nearly all actives have IC50 up to about 0.98 µM;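 note: inhibitors leave more ATP so luminescence rises with inhibition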). To be noted: recombinant PfCDPK1, Kinase-Glo ATP depletion luminescence. For orientation: Kinase-Glo measures the ATP left after a reaction by luminescence.
Calcium-dependent protein kinase 1 (Plasmodium falciparum (isolate 3D7)), sequence (P62344 whole entry, looked up): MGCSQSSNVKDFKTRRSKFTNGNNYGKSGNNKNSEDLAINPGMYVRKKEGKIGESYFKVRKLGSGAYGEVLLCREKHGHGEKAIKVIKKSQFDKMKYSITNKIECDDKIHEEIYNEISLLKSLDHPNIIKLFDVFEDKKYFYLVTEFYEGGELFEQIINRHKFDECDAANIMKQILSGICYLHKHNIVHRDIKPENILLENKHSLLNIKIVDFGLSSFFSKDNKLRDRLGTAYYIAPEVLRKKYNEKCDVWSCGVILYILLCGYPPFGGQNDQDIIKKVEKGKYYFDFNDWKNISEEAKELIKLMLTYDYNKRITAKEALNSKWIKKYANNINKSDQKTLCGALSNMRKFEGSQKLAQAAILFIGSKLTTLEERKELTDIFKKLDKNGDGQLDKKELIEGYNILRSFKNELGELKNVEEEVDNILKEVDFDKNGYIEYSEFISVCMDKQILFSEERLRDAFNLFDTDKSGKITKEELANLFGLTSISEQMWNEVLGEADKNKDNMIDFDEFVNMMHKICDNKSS
Assay [6] addresses Plasmodium falciparum protein kinase 6 (PK6, PF3D7_1337100) (UniProt Q8IDW1). As to the kind of experiment: PfPK6 kinase inhibitors, biochemical, TCAMS library (AID 1159586). Conditions: recombinant PfPK6, Kinase-Glo ATP depletion luminescence.
The target in assay [7] is Protein kinase 7 (PK7), Plasmodium falciparum 3D7 (PF3D7_0213400) (UniProt Q7YTF7). The experiment in a line: inhibition of Plasmodium PK7 catalytic activity – biochemical, TCAMS antimalarial set, Kinase-Glo luminescence (AID 1159587). Conditions: recombinant PfPK7, Kinase-Glo ATP depletion luminescence.
Protein kinase 7 (PK7), Plasmodium falciparum 3D7 (PF3D7_0213400), sequence (Q7YTF7 1-343): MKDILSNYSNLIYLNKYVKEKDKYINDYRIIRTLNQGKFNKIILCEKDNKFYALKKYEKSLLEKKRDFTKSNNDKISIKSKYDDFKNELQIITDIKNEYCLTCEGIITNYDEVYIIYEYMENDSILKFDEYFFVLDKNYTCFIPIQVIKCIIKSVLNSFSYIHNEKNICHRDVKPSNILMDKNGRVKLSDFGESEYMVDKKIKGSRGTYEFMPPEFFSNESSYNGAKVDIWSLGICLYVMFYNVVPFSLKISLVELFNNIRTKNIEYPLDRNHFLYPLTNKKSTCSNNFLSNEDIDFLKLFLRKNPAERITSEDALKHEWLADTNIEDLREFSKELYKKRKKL
In assay [8] the target is Calcium-dependent protein kinase 4 (Plasmodium falciparum (isolate 3D7)) (UniProt Q8IBS5). The experiment in a line: PfCDPK4 kinase inhibitors, biochemical, TCAMS library (AID 1159588; cut-off not given, nearly all actives have IC50 up to about 0.91 µM). To be noted: recombinant PfCDPK4, Kinase-Glo ATP depletion luminescence.
Calcium-dependent protein kinase 4 (Plasmodium falciparum (isolate 3D7)), sequence (Q8IBS5 whole entry, looked up): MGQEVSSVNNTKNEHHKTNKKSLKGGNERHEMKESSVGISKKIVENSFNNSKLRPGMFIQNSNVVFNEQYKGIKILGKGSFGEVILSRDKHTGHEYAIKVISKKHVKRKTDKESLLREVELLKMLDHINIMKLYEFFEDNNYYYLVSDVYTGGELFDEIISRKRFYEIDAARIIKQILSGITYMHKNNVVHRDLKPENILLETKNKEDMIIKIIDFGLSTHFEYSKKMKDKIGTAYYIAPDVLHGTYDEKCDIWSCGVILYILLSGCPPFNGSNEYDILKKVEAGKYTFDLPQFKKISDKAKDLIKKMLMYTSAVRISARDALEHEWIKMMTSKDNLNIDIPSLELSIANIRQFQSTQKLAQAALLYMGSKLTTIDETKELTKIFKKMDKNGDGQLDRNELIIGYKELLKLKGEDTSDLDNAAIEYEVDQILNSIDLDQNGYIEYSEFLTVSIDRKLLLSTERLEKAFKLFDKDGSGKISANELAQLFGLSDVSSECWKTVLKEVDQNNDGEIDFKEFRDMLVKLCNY

Values without a mark were called inactive. For some assays here: Potency and affinity values are given separately. Calls of active or inactive are those of the source. Unless noted, the rule behind the calls is not given here.

Plasmodium falciparum protein kinase 6 (PK6, PF3D7_1337100), sequence (Q8IDW1 1-305): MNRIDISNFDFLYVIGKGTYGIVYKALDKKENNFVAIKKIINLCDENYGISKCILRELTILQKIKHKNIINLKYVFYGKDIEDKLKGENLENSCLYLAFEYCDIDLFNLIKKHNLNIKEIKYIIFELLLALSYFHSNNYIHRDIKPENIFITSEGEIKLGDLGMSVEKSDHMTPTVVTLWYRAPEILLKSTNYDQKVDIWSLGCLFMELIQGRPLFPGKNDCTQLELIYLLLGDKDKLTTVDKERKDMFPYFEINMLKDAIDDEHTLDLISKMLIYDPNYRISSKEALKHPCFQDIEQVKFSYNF
L-lactate dehydrogenase (Plasmodium falciparum (isolate CDC / Honduras)), sequence (Q27743 whole entry, looked up): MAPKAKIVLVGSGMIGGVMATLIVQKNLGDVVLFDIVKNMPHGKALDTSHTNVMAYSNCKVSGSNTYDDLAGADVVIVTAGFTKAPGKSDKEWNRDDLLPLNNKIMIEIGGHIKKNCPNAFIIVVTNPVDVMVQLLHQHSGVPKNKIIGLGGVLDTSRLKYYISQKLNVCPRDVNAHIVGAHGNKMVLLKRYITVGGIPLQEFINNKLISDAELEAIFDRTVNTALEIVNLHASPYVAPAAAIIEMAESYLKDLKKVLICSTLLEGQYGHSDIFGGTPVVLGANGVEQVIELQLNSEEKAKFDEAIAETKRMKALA

Usually inhibition stands for the drop in the measured response relative to a control, in per cent. On to `COc1ccc(NC(=O)c2ccc(-c3nc(-c4ccccc4)cs3)cc2)cc1N1CCN(C)CC1`, for which the growth inhibition in assay [1] is 13%; in assay [4] it was 93% (active). The inhibition in assay [2] is 17%; in assay [3], -3%. Further, the outcome in assay [5], in assay [6], in assay [7] and in assay [8] was inactive.

With `Cn1c(-c2ccccc2)cc2c3c(=O)cc(C(F)(F)F)[nH]c3ccc21`, the growth inhibition in assay [1] was 49%; in assay [4], 95% (active). Besides, the inhibition is 21% in assay [2] and -1% in assay [3]. In addition, the outcome in assay [5], in assay [6], in assay [7] and in assay [8] was inactive.

On to `CC(=O)c1sc2ccccc2c1O`, for which the growth inhibition in assay [1] is -2%; in assay [4] it was 91% (active). The inhibition was 14% in assay [2] and 6% in assay [3]. Besides, the outcome in assay [5], in assay [6], in assay [7] and in assay [8] was inactive.

On to `CCCN(CCC)S(=O)(=O)c1ccc(C(=O)N2CCC(C(=O)OCC)CC2)cc1`, for which the growth inhibition in assay [1] was 41%; in assay [4], 98% (active). The inhibition in assay [2] was 26%; in assay [3] it was 1%. Besides, the outcome in assay [5], in assay [6], in assay [7] and in assay [8] was inactive.

As to `COc1ccc(-c2cncc(-c3ccc(OC)c(OC)c3)n2)cc1OC`, the figures for the growth inhibition in assay [1] and in assay [4] were 90% (active) and 95% (active), respectively. The inhibition in assay [2] and in assay [3] was 6% in each case. For the same compound, the outcome in assay [5], in assay [6], in assay [7] and in assay [8] was inactive.

For `CCN(CC)CCN(Cc1ccc(-c2ccc(C(F)(F)F)cc2)cc1)C(=O)Cn1c(CCc2cccc(F)c2F)cc(=O)c2c1CCCC2`, the growth inhibition in assay [1] was 95% (active); in assay [4], 100% (active). Further, the values for the inhibition in assay [2] and in assay [3] were 93% (active) and 1%, respectively. Besides, the result in assay [5], in assay [6], in assay [7] and in assay [8] was inactive.

For `Cc1cc(NCCCCCCCCNc2cc(C)nc3ccccc23)c2ccccc2n1`, the growth inhibition is -1% in assay [1] and 101% (active) in assay [4]. The inhibition in assay [2] is 59% (active); in assay [3] it was -1%. The result in assay [5], in assay [6], in assay [7] and in assay [8] was inactive.

In the case of `COc1ccc(CN(C)Cc2cc(C(C)C)c(C)cc2O)cc1F`, the growth inhibition in assay [1] and in assay [4] was 98% (active) each time. In addition, the figures for the inhibition in assay [2] and in assay [3] were 1% and -4%, respectively. In addition, the outcome in assay [5], in assay [6], in assay [7] and in assay [8] was inactive.

For the compound `Fc1ccccc1C=NNc1ccnc2ccc(C(F)(F)F)cc12`, the growth inhibition is 61% (active) in assay [1] and 100% (active) in assay [4]. Besides, the inhibition in assay [2] is 5%; in assay [3] it was 3%. The result in assay [5], in assay [6], in assay [7] and in assay [8] was inactive.

With `Cc1noc(C)c1CN1Cc2ccccc2OC2(CCN(Cc3c[nH]c4cnccc34)CC2)C1`, the results for the growth inhibition in assay [1] and in assay [4] were 12% and 89% (active), respectively. Moreover, the results for the inhibition in assay [2] and in assay [3] were 19% and -2%, respectively. Also, the outcome in assay [5], in assay [6], in assay [7] and in assay [8] was inactive.

On to `COc1ccc(CNC2Cc3ccccc3C2)cc1-c1ccc(S(=O)(=O)NCCc2ccccn2)s1`, for which the figures for the growth inhibition in assay [1] and in assay [4] were 22% and 92% (active), respectively. Moreover, the inhibition was 11% in assay [2] and 0% in assay [3]. Moreover, the result in assay [5], in assay [6], in assay [7] and in assay [8] was inactive.

For the compound `Cc1ccccc1C1CCN(c2ncc(C(=O)Nc3ccccc3)cc2Cl)CC1`, the growth inhibition in assay [1] and in assay [4] was 83% (active) throughout. The inhibition in assay [2] was 29%; in assay [3], -3%. Moreover, the outcome in assay [5], in assay [6], in assay [7] and in assay [8] was inactive.

For `O=S(=O)(NCCN1CCCC1)c1ccc(-c2cccc(CNC3Cc4ccccc4C3)c2)s1`, the growth inhibition was 69% (active) in assay [1] and 98% (active) in assay [4]. Also, the inhibition in assay [2] was 57% (active); in assay [3], 2%. The outcome in assay [5], in assay [6], in assay [7] and in assay [8] was inactive.

Consider `Cc1cc(N[C@@H](Cc2ccccc2)C(=O)NCCOc2ccccc2)nc(NCCc2ccc(F)cc2)n1`, for which the growth inhibition in assay [1] is 86% (active); in assay [4], 99% (active). For the same compound, the inhibition is 5% in assay [2] and 1% in assay [3]. The result in assay [5], in assay [6], in assay [7] and in assay [8] was inactive.

Consider `O=c1ccc(CNc2nc(NCCc3ccccc3)nc3ccc(Cl)cc23)c[nH]1`, for which the growth inhibition in assay [1] is 16%; in assay [4] it was 99% (active). Further, the inhibition in assay [2] was 9%; in assay [3], 2%. Further, the result in assay [5], in assay [6], in assay [7] and in assay [8] was inactive.

In the case of `CC(C)(C)c1cc(C(=O)Nc2cccnc2)cc(C(=O)Nc2cccnc2)c1`, the figures for the growth inhibition in assay [1] and in assay [4] were 35% and 95% (active), respectively. Besides, the inhibition was -12% in assay [2] and -3% in assay [3]. Further, the outcome in assay [5], in assay [6], in assay [7] and in assay [8] was inactive.

For `O=C(CN1CCCCC1)Nc1ccc(Nc2nccc(NCC(O)c3ccccc3)n2)cc1` (configuration not stated), the growth inhibition is 95% (active) in assay [1] and 101% (active) in assay [4]. For the same compound, the inhibition was 62% (active) in assay [2] and 3% in assay [3]. Moreover, the result in assay [5], in assay [6], in assay [7] and in assay [8] was inactive.

`CN(C)Cc1ccc(CN2CCN(CCOc3ccc(-c4ccc(Cl)cc4)cc3)CC2)o1`: the growth inhibition was 21% in assay [1] and 90% (active) in assay [4]. Also, the inhibition in assay [2] was 75% (active); in assay [3] it was -1%. The outcome in assay [5], in assay [6], in assay [7] and in assay [8] was inactive.

Regarding `COc1ccccc1N1CCN(CCCCNC(=O)c2ccc(NC(=O)c3cc4ccccc4o3)cc2)CC1`, the growth inhibition was 2% in assay [1] and 84% (active) in assay [4]. In addition, the inhibition in assay [2] was 9%; in assay [3] it was -1%. Further, the result in assay [5], in assay [6], in assay [7] and in assay [8] was inactive.
